RORg inh: blocks mouse ROR gamma transcriptional activity; 310,000 compounds, 5.4% hits; Potency, µM (highest dose often 53.6 µM), most hits filed as inhibitors; Drosophila S2 Gal4-RORgamma UAS-luciferase reporter, 20 h; P51450; further: nearly all actives have a fitted effect of over 60% in size
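Drosophila Schneider cells stably carrying a metallothionein-driven Gal4 DBD–ROR gamma fusion and a UAS-Photinus luciferase reporter were exposed to compound for 1 hr, then induced with copper sulfate (700 uM final) for 20 hr at ambient temperature before luminescence reading.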
Six1-Eya2 inh: inhibitors of human Six1/Eya2 interaction; Q15475+O00167; AlphaScreen GST-Six1/His-Eya2 binding, biochemical; hits give low values; activity change, % (concentration not given with the values); 360,000 compounds, 0.56% hits; AID 651725; in the data active means activity change below about -65%; inconclusive means mostly about -30% to -63%
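Six1/Eya2 binding was read as AlphaScreen signal after compounds were pinned into GST-Six1 plus His-tagged Eya2 (5X stock 250/500 nM) in pH 8.0 Tris/NaCl/TCEP buffer, beads added, then incubated 1 h, 37 C, dark.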
PKM2 act: activators of human pyruvate kinase M2 | 260,000 compounds, 0.34% hits | P14618 | purified PKM2, Kinase-Glo ATP luminescence, activation; response scale: 0% is enzyme alone, no compound | AID 1631 | Potency, µM (doses to about 57.5 µM), usual class: activators; further: nearly all actives have a fitted effect of over 55% in size
Target sequence (P14618 whole entry, looked up): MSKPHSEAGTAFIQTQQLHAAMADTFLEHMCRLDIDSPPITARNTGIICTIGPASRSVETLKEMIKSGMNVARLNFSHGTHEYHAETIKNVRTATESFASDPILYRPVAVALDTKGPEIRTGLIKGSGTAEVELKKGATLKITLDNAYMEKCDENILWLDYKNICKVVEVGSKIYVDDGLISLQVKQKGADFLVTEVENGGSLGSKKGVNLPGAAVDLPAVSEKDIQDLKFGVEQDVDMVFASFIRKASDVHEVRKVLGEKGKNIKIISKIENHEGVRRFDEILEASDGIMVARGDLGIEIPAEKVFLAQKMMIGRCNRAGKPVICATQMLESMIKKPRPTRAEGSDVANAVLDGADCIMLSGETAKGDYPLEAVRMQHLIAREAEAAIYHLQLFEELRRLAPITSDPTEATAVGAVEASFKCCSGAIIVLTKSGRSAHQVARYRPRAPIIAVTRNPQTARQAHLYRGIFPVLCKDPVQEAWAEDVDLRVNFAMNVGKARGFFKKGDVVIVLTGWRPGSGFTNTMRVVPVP
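hPK-M2, >95% pure; 0.1 mM ADP / 0.5 mM PEP final; imidazole pH7.2 buffer w/ 7 mM MgCl2, 50 mM KCl; 1 h RT; Kinase-Glo lum. Intermediate enzyme activity for dual inhibitor/activator qHTS.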
CtBP-E1A inh: CtBP/E1A binding inhibition | activity change, % (no concentration beside the values) | AlphaScreen GST-E1A/His-CtBP binding, 1536-well; hits give low values | 340,000 compounds, 0.49% hits; in the data active means activity change below about -65%; inconclusive means mostly about -30% to -63%
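Steps: dispense buffer (Tris pH 8.0, NaCl 300 mM, TCEP 1 mM, BSA, Tween 20); add 5X protein mix (GST-E1A, His-CtBP, 125 nM each); pin 23 nL compound; 2 h at 37 °C, dark; add 5X beads (50 ug/mL); 1 h; read.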
VP16 counter: Gal4-VP16 reporter inhibition counter-screen; Drosophila S2 Gal4-VP16 UAS-luciferase, luminescence, 20 h; Potency, µM (doses to about 53.6 µM), actives largely listed as inhibitors; 310,000 compounds, 3.5% hits;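 further: Gal4-VP16 expression switched on by copper sulfate through the metallothionein promoter; nearly all actives have a fitted effect of over 50% in size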
Of the large screens only hits and unclear results are named; the others gave an inactive call. Only some compounds are listed: those with a hit (about 5.6% of all), similar ones and a draw of the others. Unless noted, the call rests on the fitted dose curve; in most records, active means well fitted curve in the direction sought with a large enough effect; inconclusive means small, poorly fitted or top-dose-only effect, or another doubt; inactive means no such curve, though single readings can be large; an effect the other way counts as inactive or inconclusive.

O=C(CN1CCN(Cc2ccccc2)CC1)N/N=C/c1ccco1	none
CCn1c(COc2cccc(C)c2C)nnc1SCC(=O)N1CCN(c2ccc(OC)cc2)CC1	VP16 counter 0.89µM
Cc1cnn(-c2cc(N/N=C/c3ccccc3Cl)ncn2)c1	none
O=C(NNC(=S)Nc1cccc(C(F)(F)F)c1)c1ccncc1	none (no result: RORg inh, PKM2 act, VP16 counter)
Cc1cc(C(=O)NNC(=S)NC(C)c2ccccc2)c2ccccc2n1 (stereo unspecified)	RORg inh 5µM
O=C(O)c1ccc(S(=O)(=O)c2ccc3c(c2)C(=O)N(NC(=O)c2cccnc2)C3=O)cc1	none
COc1cc2ccc(C(C)=NNC(N)=S)cc2cc1OC	Six1-Eya2 inh inconclusive (no result: RORg inh, PKM2 act, VP16 counter)
Cc1ccc(C(=O)NC(=S)Nc2c(C)ccc3nsnc23)cc1	RORg inh 10µM, VP16 counter inconclusive
Cc1ccc(C)c(-c2cc(C(=O)NNC(=S)NCC(C)C)c3ccccc3n2)c1	RORg inh 1.1µM, VP16 counter inconclusive
Cc1ccccc1NC(=S)N/N=C/c1ccc(O)cc1O	RORg inh inconclusive, Six1-Eya2 inh -89.0, CtBP-E1A inh -97.4, VP16 counter inconclusive
O=C(c1ccccc1)c1cc(Cl)ccc1N1C(=O)C=CC1=O	RORg inh inconclusive, VP16 counter 15.8µM
COc1ccc(Br)cc1S(=O)(=O)NCCc1cccs1	none (no result: RORg inh, PKM2 act, VP16 counter)
O=S(=O)(c1ccccc1)N1CCN(C2CCCCCCC2)CC1	RORg inh 12.6µM
O=C(Nc1nc(N2C(=O)c3ccccc3C2=O)n(-c2ccccc2)n1)c1ccccc1	Six1-Eya2 inh inconclusive
N#CCSc1nnc(COc2ccc3ccccc3c2)o1	none
COc1ccc(CNC(=O)COC(=O)[C@H](Cc2c[nH]c3ccccc23)NC(=O)c2cccs2)cc1	none
CN(CC(=O)Nc1ccc(SC(F)F)cc1)C1CCCCC1	none
C[C@@H](c1ccccc1)N1C(=O)[C@H]2[C@H]3[C@H](O)[C@H](O)C/C(=N/OCc4ccccc4)[C@H]3CC[C@@H]2C1=O	none (no result: Six1-Eya2 inh, PKM2 act, CtBP-E1A inh)
Cc1[nH]n(-c2ccccc2)c(=O)c1/C=N/NC(=O)c1cccc(F)c1	RORg inh 0.562µM, Six1-Eya2 inh -92.3, VP16 counter 1.26µM (no result: PKM2 act, CtBP-E1A inh)
COc1ccccc1CC1S/C(=N/N=C/c2ccco2)NC1=O (stereo unspecified)	RORg inh 2.24µM, VP16 counter 7.08µM (no result: PKM2 act)
C=CCn1c(Cc2nc3ccc(Cl)cc3[nH]2)n[nH]c1=S	RORg inh inconclusive, Six1-Eya2 inh inconclusive
Cc1ccc(C(=O)O)cc1-c1ccc(/C=C2/NC(=O)N(c3ccccc3)C2=O)o1	RORg inh inconclusive, Six1-Eya2 inh -73.9
Cc1ccc(-n2c(=S)[nH]c3sc4c(c3c2=O)CCc2ccccc2-4)cc1	RORg inh 0.45µM, VP16 counter 0.63µM (no result: CtBP-E1A inh)
COc1cccc(/C=N/Nc2cc(-n3nc(C)cc3-c3ccccc3)ncn2)c1O	RORg inh inconclusive, Six1-Eya2 inh inconclusive, VP16 counter 1µM
COc1ccc(Cc2n[nH]c(=S)o2)cc1	none
CCOC(=O)N1CCN(C2=C(NS(=O)(=O)c3ccc(NC(C)=O)cc3)C(=O)c3ccccc3C2=O)CC1	none (no result: PKM2 act, CtBP-E1A inh)
COc1cc2c(cc1OC)C1N(CC2)C(=O)CCC12C(=O)CCCC2=O (stereo unspecified)	none (no result: Six1-Eya2 inh, PKM2 act, CtBP-E1A inh)
Cc1ccc(S(=O)(=O)c2nc(-c3ccccc3)oc2N2CCC(C(N)=O)CC2)cc1	none
COc1cc(C(=O)Oc2c(OC)cc(C(=S)N3CCOCC3)cc2OC)cc(OC)c1OC	none
COc1ccc(-c2nsc3c(N4CCCCC4C)ncnc23)cc1 (stereo unspecified)	RORg inh 0.282µM, VP16 counter inconclusive (no result: CtBP-E1A inh)
COc1ccc(N2CC(C(=O)N/N=C/c3cc([N+](=O)[O-])ccc3O)CC2=O)cc1 (stereo unspecified)	RORg inh 5.6µM, Six1-Eya2 inh -90, CtBP-E1A inh -77, VP16 counter 18µM
CC(C)C[C@H](NC(=O)c1[nH]cnc1C(=O)N[C@H](C)c1ccccc1)C(=O)OCc1ccccc1	RORg inh 6.31µM, VP16 counter 5.01µM (no result: CtBP-E1A inh)
Cc1ccc(C)c(C2=NNC(=NCc3ccccc3)SC2)c1	RORg inh 7.9µM, VP16 counter inconclusive
Cc1cc(=O)cc(C)n1-c1ccccc1N	none (no result: CtBP-E1A inh)
C(#Cc1ccccc1)C[N+]1(CC#Cc2cccc3ccccc23)CCCC1	VP16 counter 16µM
Cc1cc(C)n(-c2ccc(C(=O)Nc3ccc(S(=O)(=O)NCc4ccco4)cc3)cc2)n1	RORg inh inconclusive, Six1-Eya2 inh inconclusive, CtBP-E1A inh inconclusive, VP16 counter 16µM
N/C(=N\N=C/c1ccc(F)cc1)N/N=C\c1ccc(F)cc1	RORg inh inconclusive (no result: CtBP-E1A inh)
COc1ccccc1CN(Cc1nc2ccccc2c(=O)[nH]1)C(=O)Nc1ccc(C)cc1	RORg inh inconclusive
CC[C@@H]1[C@H]2CCCC(=O)N3CC[C@@H](C[C@@H]1Nc1ccccc1)[C@@H]23	none
C/C(=N\Nc1nc2ccccc2[nH]1)c1ccc2c(c1)OCCO2	RORg inh 7.1µM, VP16 counter inconclusive
Cc1ccc(Cl)cc1NC(=O)c1cc2ccccc2cc1O	RORg inh 5.01µM, VP16 counter 2.82µM
C/C(=N\NC(=O)c1ccc(Br)cc1)C1C(=O)c2ccccc2C1=O	RORg inh 4µM, VP16 counter 3.5µM
COc1ccccc1CNC(=S)NCc1ccc(Cl)cc1	RORg inh 4µM, CtBP-E1A inh inconclusive, VP16 counter 7.1µM
CCOC(=O)c1cccc(OS(=O)(=O)Cc2ccccc2)c1	none (no result: RORg inh, PKM2 act, VP16 counter)
Cc1ccc2oc(=O)c(/C=C(\O)c3sc(C)nc3C)nc2c1	RORg inh inconclusive, VP16 counter inconclusive
C=CCn1c(Sc2ncc([N+](=O)[O-])s2)n[nH]c1=O	RORg inh 4.5µM, Six1-Eya2 inh inconclusive, VP16 counter 4µM
O=C(Cc1coc2cc(O)ccc12)NNC(=O)c1ccc(Br)s1	none (no result: RORg inh, PKM2 act, VP16 counter)
CCC1(C)Cc2nc3[nH]c(=S)n(-c4ccccc4)c(=O)c3cc2CO1 (stereo unspecified)	RORg inh 2.8µM, VP16 counter inconclusive
CCOc1ccc(C(C)NC(=S)NCc2ccc(F)cc2)cc1 (stereo unspecified)	RORg inh 3.5µM, VP16 counter 3.2µM
CCCCN(C)CCOc1ccccc1OCC	none
O=C(NC(=S)Nc1ccc2oc(=O)ccc2c1)c1cccc(F)c1	RORg inh 6.3µM
COc1ccc(N2CCN(CCNC(=O)c3ccc4c(c3)[nH]c(=S)n3c5ccccc5nc43)CC2)cc1	RORg inh 6.31µM, VP16 counter 3.55µM
Cc1cccc(C)c1-n1c(C)cc(/C=N/NC(=O)c2ccncc2)c1C	RORg inh 1.3µM, VP16 counter 2.2µM
Clc1ccc2ccc3cccnc3c2n1	RORg inh 12.6µM, VP16 counter inconclusive (no result: PKM2 act, CtBP-E1A inh)
Cc1cc(NC(=S)N(CCCN2CCN(C)CC2)Cc2ccco2)ccc1Cl	RORg inh inconclusive
COc1ccc(NC(=O)C2CCCC2)cc1	none
O=C(NC(=S)Nc1ccc(O)cc1)c1ccccc1Cl	none
CCOc1ccc(CCNC(=O)COC(=O)c2cc(OC)c(OC)cc2[N+](=O)[O-])cc1OCC	none (no result: RORg inh, PKM2 act, VP16 counter)
CC(Oc1ccccc1)C(=O)N1CCN=C1SCc1ccc(F)cc1 (stereo unspecified)	none (no result: CtBP-E1A inh)
COc1ccc2nc(C)cc(N/N=C/c3cccc(OC)c3O)c2c1	RORg inh inconclusive, Six1-Eya2 inh inconclusive, CtBP-E1A inh inconclusive, VP16 counter 11.2µM
COc1ccc(OC)c(-n2c(-c3ccc(C)cc3)n[nH]c2=S)c1	RORg inh 4µM, VP16 counter inconclusive
Cc1[nH]c(=O)[nH]c(=O)c1S(=O)(=O)N(CC(C)C)CC(C)C	none

Screens from PubChem BioAssay.
